Measured values reported in PubChem BioAssay (NCATS).
Where “and” joins values, the source holds several entries; their conditions need not be identical. Equal entries are not always repeated. Inconclusive results are not listed. Calls of active or inactive are those of the source. Unless noted, calls come from the whole dose curve.

Legend:
[1] = qHTS assay for small molecule antagonists of peroxisome proliferator-activated receptor delta signaling (AID 588535; active = well fitted inhibition curve with a large enough effect in the signal ratio, with a control signal flat, not every such curve was filed as active; the % refers to the signal ratio;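 for max response: cells co-treated with a PPAR-delta agonist as stimulator during compound exposure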); settings: HEK293T PPARd-UAS-bla, beta-lactamase FRET ratio, 18 h; 460 nm channel
Method in brief: (§1)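 Antagonist-mode beta-lactamase reporter (GeneBLAzer PPAR-delta-UAS-bla) in HEK293T cells, 2% charcoal/dextran FBS, 4000 cells/well. Compound titrations, 18 h at 37 C; CCF4 ratio read, IC50 and efficacy from Hill fits.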

[2] = biological target: Peroxisome proliferator-activated receptor delta (Homo sapiens) (UniProt Q03181); test: as above; settings: HEK293T PPARd-UAS-bla, beta-lactamase FRET ratio, 18 h; series mostly up to 76.7 µM
Method in brief: as §1

[3] = biological target: Vitamin D3 receptor (Homo sapiens) (UniProt P11473); test: qHTS assay for small molecule antagonists of vitamin D receptor signaling (AID 588541); settings: HEK293T VDR-UAS-bla, beta-lactamase ratio, antagonist mode; series mostly up to 76.7 µM;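 note: receptor activated by calcitriol during compound treatment; % is set by controls: 0 for no effect and ±100 for the full control effect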
Method in brief: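 VDR-UAS-bla HEK293T cells in 2% charcoal-stripped FBS were stimulated with 1-alpha,25-dihydroxyvitamin D3 (3 nM final) plus compound for 16 h at 37 C. The beta-lactamase CCF4 readout was normalized to 50 nM agonist and DMSO, and Hill fits gave IC50.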

[4] = biological target: Vitamin D3 receptor (Homo sapiens) (UniProt P11473); test: qHTS assay for small molecule agonists of vitamin D receptor signaling (AID 588543); settings: HEK293T VDR-UAS-bla, beta-lactamase ratio, 16 h; series mostly up to 76.8 µM;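 note: 0% = DMSO basal and 100% = reference agonist control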
Method in brief: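 VDR-UAS-bla HEK293T cells, 2000/well, 2% charcoal-stripped FBS; compound titration 16 h at 37 C; CCF4 beta-lactamase ratio read. Normalized to 50 nM 1-alpha,25-dihydroxyvitamin D3 (100%) and DMSO; Hill fit gives EC50, efficacy.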

[5] = qHTS assay for small molecule agonists of retinoid X receptor alpha signaling (AID 588544); settings: HEK293T RXRa-UAS-bla, beta-lactamase reporter, 18 h; 530 nm emission
[6] = biological target: Retinoic acid receptor RXR-alpha (Homo sapiens) (UniProt P19793); test: as above; settings: HEK293T RXRa-UAS-bla, beta-lactamase reporter, 18 h; series mostly up to 76.7 µM
[7] = biological target: Thyroid hormone receptor beta (Homo sapiens) (UniProt P10828); test: qHTS assay for small molecule agonists of thyroid hormone receptor beta signaling (AID 588545); settings: TR-UAS-bla GripTite HEK 293, beta-lactamase ratio, agonist mode, 18 h, percent of T3 response, DMSO as zero; series mostly up to 76.7 µM
Method in brief: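 HEK 293 TR-UAS-bla; agonist mode; 18 hrs, 37 C; CCF4, ex 405/em 460 and 530 nm; norm. T3 10 nM = 100%, DMSO = 0%; Hill fit → EC50, efficacy.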

[8] = qHTS assay for small molecule antagonists of retinoid X receptor alpha signaling (AID 588546; active = well fitted inhibition curve with a large enough effect in the signal ratio, with a control signal flat, not every such curve was filed as active; the % refers to the signal ratio;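 note: cells stimulated with 9-cis-retinoic acid as agonist; % is set by controls: 0 for no effect and ±100 for the full control effect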); settings: HEK293T RXRa-UAS-bla, beta-lactamase ratio, antagonist mode; measured here: W530 green channel, cytotoxicity proxy
Method in brief: (§2)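 Beta-lactamase reporter inhibition, read as CCF4 fluorescence ratio (ex 405, em 460/530 nm) after 2 h at RT. HEK293T UAS-bla cells, 2500/well, were stimulated with 9-cis-RA at 500 or 100 nM final alongside test compound for 18 h at 37 C.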

[9] = biological target: Retinoic acid receptor RXR-alpha (Homo sapiens) (UniProt P19793); test: as above; settings: HEK293T RXRa-UAS-bla, beta-lactamase ratio, antagonist mode
Method in brief: as §2

[10] = biological target: Thyroid hormone receptor beta (Homo sapiens) (UniProt P10828); test: qHTS assay for small molecule antagonists of thyroid hormone receptor beta signaling (AID 588547; active = well fitted inhibition curve with a large enough effect in the signal ratio, with a control signal flat, not every such curve was filed as active; the % refers to the signal ratio;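 note: cells stimulated with 0.4 nM T3 agonist during compound exposure; % is set by controls: 0 for no effect and ±100 for the full control effect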); settings: TR-UAS-bla HEK293, beta-lactamase ratio, antagonist mode, 18 h
Method in brief: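 TR-UAS-bla GripTite HEK293 cells in 2% charcoal/dextran FBS medium; compounds 0.59 nM to 92 uM with T3 at 0.4nM final, 18 h at 37 C. Beta-lactamase read by CCF4 fluorescence (460/530 nm); Hill fits gave IC50 and efficacy.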

[11] = biological target: Voltage-gated inwardly rectifying potassium channel KCNH2 (Homo sapiens) (UniProt Q12809); test: qHTS Assay for Small Molecule Inhibitors of the Human hERG Channel Activity (AID 588834; active = well fitted curve in the direction sought with a large enough effect; an effect the other way counts as inactive or inconclusive;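 note: top concentration of the series differs between compounds; % is set by controls: 0 for no effect and ±100 for the full control effect; lower thallium flux fluorescence means stronger hERG block; nearly all actives have a fitted effect of over 50% in size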); settings: U2OS BacMam hERG, FluxOR thallium flux fluorescence; series mostly up to 46.1 µM
Method in brief: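 U2OS cells BacMam-transduced with hERG, 2000 cells/well, compound ~10 min at 37 °C before stimulation buffer. FluxOR thallium flux fluorescence read kinetically on FDSS; decrease indicates block; AC50 from Hill fits.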

[12] = qHTS of Trypanosoma Brucei Inhibitors: LOPAC Validation (AID 624147; active = well fitted curve in the direction sought with a large enough effect; an effect the other way counts as inactive or inconclusive; note: 0% is about no effect); settings: purified enzyme assay, luminescence, 45 min; series mostly up to 57.5 µM
Method in brief: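 Enzyme and substrate buffer are dispensed first and compound is pin-transferred. ADP at 130 uM final then starts the reaction, which runs 45 min at room temperature. Detection reagent is added for 10 min before luminescence is imaged.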

[13] = biological target: Peroxisome proliferator-activated receptor gamma (Homo sapiens) (UniProt P37231); test: qHTS assay for small molecule agonists of peroxisome proliferator-activated receptor gamma signaling (AID 588536; active = well fitted curve in the direction sought with a large enough effect in the signal ratio, with a control signal flat, not every such curve was filed as active; the % refers to the signal ratio;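 note: 0% = DMSO basal wells and 100% = rosiglitazone at 2 µM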); settings: HEK293 PPARg-UAS-bla, beta-lactamase ratio, 16 h, percent of rosiglitazone response, DMSO as zero; series mostly up to 76.7 µM
Method in brief: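 GeneBLAzer PPAR-gamma-UAS-bla HEK293 cells in 1% charcoal/dextran-treated FBS medium were treated 16 h at 37 C with compounds. Beta-lactamase activity was read by CCF4 ratio (460/530 nm). Response was normalized to 2 uM rosiglitazone (100%) and DMSO, then Hill-fitted for EC50 and efficacy.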

[14] = biological target: Peroxisome proliferator-activated receptor gamma (Homo sapiens) (UniProt P37231); test: qHTS assay for small molecule antagonists of peroxisome proliferator-activated receptor gamma signaling (AID 588537; active = well fitted inhibition curve with a large enough effect in the signal ratio, with a control signal flat, not every such curve was filed as active; the % refers to the signal ratio;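 note: reporter cells co-stimulated with 50 nM rosiglitazone agonist during compound treatment; % of control where 0% means no effect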); settings: HEK293 PPARg-UAS-bla, beta-lactamase ratio, antagonist mode; series mostly up to 76.8 µM
Method in brief: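 PPARγ-UAS-bla HEK293 cells (3000/well) in 1% charcoal/dextran-stripped FBS are treated with compound, then stimulated with 50 nM rosiglitazone for 16 h at 37 °C. Read-out is CCF4 β-lactamase fluorescence after 2 h at RT. IC50 comes from Hill fits normalised to rosiglitazone and DMSO.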

[15] = biological target: Luciferin 4-monooxygenase (Photinus pyralis) (UniProt P08659); test: Biochemical firefly luciferase enzyme assay for NPC (AID 624030; active = well fitted curve in the direction sought with a large enough effect; an effect the other way counts as inactive or inconclusive;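 note: purified P. pyralis luciferase at 10 nM with luciferin and ATP substrate; 0% = DMSO and -100% = full luciferase inhibition by PTC124 control; nearly all actives have a fitted effect of over 70% in size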); settings: purified P. pyralis luciferase, luminescence, 5 min; series mostly up to 58.6 µM
Method in brief: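 Purified P. pyralis luciferase at 10 nM in 50 mM Tris Acetate (final), luminescence read within 5 minutes of enzyme addition to compounds. Activity normalised to PTC124 versus DMSO; concentration-response curves classed by r2, magnitude and activity.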

[16] = S16 Schwann cell viability assay (CellTiter-Glo assay) (AID 624031; active = well fitted curve in the direction sought with a large enough effect; an effect the other way counts as inactive or inconclusive;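 note: cellular ATP luminescence as a viability measure; plate controls were DMSO-treated cells for no effect and cell-free wells for full effect; nearly all actives have a fitted effect of over 70% in size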); settings: S16 rat Schwann cells viability, 24 h; series mostly up to 57.5 µM
Method in brief: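 Luminescent ATP read-out (CellTiter-Glo) after 24 h compound exposure of native S16 rat Schwann cells at 37 °C. Signals were normalized between cell-free wells and DMSO-treated cells, set as 0% activity.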

[17] = S16 Schwann cell PMP22 intronic element firefly luciferase assay (AID 624032; active = well fitted curve in the direction sought with a large enough effect; an effect the other way counts as inactive or inconclusive; note: nearly all actives have a fitted effect of over 30% in size; note: potency is the fitted concentration of half-maximal effect); settings: S16 rat Schwann cells, PMP22 element FLuc, 24 h; series mostly up to 57.5 µM
Method in brief: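 Rat S16 Schwann cells stably carrying firefly luciferase driven by a PMP22 intronic element, in 10% FBS, treated 24 h at 37 C. ONE-Glo luminescence normalized to PTC124 control and DMSO (0%); curves classed by r2, magnitude and activity.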

[18] = S16 Schwann cell PMP22 intronic element beta-lactamase assay (AID 624044); settings: S16 rat Schwann cells, PMP22 element beta-lactamase FRET, 24 h; series mostly up to 38.3 µM;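 note: 0% = DMSO and -100% = potassium clavulanate positive control; nearly all actives have a fitted effect of over 15% in size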
Method in brief: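 Rat S16 Schwann cells with beta-Lac driven by a PMP22 intronic element, compound-treated 24 h at 37 °C. LiveBLAzer FRET B/G read: 460 nm normalized to potassium clavulanate vs DMSO; 535 nm FRET as viability; concentration-effect curves classified.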

[19] = biological target: Peroxisome proliferator-activated receptor delta (Homo sapiens) (UniProt Q03181); test: qHTS assay for small molecule agonists of peroxisome proliferator-activated receptor delta signaling (AID 588534); settings: HEK293T PPARdelta-UAS-bla, beta-lactamase ratio, 18 h; series mostly up to 76.7 µM;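 note: 0% = DMSO basal wells and 100% = positive control agonist at 10 µM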
Method in brief: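 Cells carrying a PPAR-delta beta-lactamase reporter were treated with compounds for 18 h at 37 °C in agonist mode. CCF4 fluorescence was read after 2 h; EC50 and efficacy from Hill fits.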

Chain of Luciferin 4-monooxygenase (Photinus pyralis) (P08659 whole entry, looked up): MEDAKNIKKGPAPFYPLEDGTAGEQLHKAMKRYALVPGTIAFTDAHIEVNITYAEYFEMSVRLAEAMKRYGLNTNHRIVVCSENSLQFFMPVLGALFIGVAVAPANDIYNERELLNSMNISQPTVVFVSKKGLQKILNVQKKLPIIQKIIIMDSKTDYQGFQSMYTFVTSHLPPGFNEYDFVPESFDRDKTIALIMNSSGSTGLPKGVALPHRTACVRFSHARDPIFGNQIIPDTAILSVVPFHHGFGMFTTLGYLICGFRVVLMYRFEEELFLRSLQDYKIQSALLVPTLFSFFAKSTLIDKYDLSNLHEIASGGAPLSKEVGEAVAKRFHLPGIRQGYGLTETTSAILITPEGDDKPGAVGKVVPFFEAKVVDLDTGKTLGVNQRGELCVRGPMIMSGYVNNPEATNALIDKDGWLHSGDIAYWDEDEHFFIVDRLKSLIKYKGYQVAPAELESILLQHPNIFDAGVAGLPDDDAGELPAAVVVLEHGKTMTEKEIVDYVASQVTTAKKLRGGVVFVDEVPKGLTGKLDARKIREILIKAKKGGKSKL
Chain of Peroxisome proliferator-activated receptor delta (Homo sapiens) (Q03181 whole entry, looked up): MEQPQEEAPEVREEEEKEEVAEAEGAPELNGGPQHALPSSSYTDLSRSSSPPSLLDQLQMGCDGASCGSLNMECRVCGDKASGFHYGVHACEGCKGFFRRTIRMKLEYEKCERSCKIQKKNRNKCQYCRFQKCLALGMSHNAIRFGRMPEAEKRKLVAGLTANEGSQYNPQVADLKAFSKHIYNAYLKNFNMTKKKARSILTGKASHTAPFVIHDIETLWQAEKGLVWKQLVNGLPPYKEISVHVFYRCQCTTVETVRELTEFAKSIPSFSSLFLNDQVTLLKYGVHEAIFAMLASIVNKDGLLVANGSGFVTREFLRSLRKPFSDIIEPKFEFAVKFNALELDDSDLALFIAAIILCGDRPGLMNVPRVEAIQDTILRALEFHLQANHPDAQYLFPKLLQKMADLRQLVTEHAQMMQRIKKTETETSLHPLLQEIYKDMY
Chain of Peroxisome proliferator-activated receptor gamma (Homo sapiens) (P37231 whole entry, looked up): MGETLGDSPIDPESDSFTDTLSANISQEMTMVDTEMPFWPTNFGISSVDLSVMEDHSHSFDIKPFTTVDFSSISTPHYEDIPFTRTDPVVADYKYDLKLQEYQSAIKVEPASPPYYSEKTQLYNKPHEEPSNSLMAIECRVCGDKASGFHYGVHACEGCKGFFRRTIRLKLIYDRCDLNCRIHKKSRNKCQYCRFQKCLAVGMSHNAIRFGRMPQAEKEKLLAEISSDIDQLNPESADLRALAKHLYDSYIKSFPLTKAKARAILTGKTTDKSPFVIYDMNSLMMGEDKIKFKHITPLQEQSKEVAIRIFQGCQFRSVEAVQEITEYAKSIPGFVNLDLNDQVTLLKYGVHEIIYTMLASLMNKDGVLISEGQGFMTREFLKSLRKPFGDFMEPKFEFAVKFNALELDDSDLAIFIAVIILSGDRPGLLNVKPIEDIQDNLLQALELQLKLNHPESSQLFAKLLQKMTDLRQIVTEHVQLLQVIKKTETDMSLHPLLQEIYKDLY
Chain of Vitamin D3 receptor (Homo sapiens) (P11473 whole entry, looked up): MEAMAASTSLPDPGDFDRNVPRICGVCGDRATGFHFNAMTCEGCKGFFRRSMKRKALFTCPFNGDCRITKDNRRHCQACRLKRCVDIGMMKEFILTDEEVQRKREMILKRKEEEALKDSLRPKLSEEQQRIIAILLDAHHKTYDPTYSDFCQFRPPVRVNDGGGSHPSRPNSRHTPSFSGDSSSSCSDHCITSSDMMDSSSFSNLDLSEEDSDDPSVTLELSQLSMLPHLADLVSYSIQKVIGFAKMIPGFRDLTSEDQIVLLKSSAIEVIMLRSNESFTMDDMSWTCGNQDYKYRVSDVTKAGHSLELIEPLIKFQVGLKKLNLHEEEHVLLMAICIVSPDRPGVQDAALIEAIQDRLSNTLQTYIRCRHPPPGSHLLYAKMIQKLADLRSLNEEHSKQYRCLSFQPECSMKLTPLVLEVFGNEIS
Chain of Thyroid hormone receptor beta (Homo sapiens) (P10828 whole entry, looked up): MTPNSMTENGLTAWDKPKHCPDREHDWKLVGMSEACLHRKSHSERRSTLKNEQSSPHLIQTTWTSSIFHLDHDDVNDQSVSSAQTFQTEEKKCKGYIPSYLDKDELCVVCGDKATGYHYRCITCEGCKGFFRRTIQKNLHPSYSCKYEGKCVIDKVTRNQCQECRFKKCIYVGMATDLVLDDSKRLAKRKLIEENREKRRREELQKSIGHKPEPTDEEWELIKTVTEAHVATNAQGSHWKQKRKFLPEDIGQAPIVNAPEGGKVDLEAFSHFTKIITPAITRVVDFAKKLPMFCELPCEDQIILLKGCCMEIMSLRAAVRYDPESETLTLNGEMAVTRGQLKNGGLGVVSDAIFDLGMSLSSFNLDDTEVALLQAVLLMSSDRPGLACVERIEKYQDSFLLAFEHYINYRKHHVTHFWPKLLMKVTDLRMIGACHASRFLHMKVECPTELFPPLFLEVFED
Chain of Retinoic acid receptor RXR-alpha (Homo sapiens) (P19793 whole entry, looked up): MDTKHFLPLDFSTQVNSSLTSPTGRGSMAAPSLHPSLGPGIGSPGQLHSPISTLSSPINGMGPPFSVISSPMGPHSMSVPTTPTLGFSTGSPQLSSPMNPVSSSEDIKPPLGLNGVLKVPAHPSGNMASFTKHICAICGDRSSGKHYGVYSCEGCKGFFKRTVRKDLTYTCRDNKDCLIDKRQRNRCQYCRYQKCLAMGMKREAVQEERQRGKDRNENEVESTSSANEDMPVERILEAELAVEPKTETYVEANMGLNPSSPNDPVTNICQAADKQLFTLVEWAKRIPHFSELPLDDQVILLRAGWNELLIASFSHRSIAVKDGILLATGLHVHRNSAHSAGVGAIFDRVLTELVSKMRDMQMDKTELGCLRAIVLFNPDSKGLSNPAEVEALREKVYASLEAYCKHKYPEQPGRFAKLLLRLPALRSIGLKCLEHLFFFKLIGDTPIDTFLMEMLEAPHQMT
Chain of Voltage-gated inwardly rectifying potassium channel KCNH2 (Homo sapiens) (Q12809 whole entry, looked up): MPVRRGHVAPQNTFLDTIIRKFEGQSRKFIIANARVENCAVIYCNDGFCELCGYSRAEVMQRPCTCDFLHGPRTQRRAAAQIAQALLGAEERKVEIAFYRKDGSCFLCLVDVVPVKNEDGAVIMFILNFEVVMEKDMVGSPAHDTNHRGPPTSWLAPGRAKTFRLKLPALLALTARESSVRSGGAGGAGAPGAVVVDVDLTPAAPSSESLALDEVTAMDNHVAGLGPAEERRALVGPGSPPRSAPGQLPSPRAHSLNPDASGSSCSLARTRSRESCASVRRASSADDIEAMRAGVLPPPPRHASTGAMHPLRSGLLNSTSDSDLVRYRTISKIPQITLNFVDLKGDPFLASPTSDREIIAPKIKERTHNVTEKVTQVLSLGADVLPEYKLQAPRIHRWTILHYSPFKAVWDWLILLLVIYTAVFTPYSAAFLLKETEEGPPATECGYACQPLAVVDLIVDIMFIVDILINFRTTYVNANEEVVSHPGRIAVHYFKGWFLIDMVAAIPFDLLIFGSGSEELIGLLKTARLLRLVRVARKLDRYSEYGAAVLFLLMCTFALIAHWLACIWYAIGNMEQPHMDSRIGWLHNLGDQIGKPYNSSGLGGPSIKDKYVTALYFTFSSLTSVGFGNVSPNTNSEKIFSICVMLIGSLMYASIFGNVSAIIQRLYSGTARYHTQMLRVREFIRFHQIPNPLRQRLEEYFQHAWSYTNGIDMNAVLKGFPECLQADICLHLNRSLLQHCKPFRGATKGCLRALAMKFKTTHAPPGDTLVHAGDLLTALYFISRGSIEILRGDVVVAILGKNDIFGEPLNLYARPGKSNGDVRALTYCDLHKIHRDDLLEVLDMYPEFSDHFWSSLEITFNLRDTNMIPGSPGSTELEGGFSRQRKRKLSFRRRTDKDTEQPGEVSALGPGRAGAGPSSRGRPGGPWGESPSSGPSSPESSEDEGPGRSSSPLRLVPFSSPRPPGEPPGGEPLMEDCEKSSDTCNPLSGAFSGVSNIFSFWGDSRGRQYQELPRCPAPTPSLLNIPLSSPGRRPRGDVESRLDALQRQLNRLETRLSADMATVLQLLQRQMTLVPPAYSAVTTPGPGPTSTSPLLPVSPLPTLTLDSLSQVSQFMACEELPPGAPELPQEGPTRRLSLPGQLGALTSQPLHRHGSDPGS

CNCC(O)c1ccc(O)cc1 (stereo unspecified)
-16.7%: max response [1]
inactive: outcome [2] | outcome [3] | outcome [4] | Potency [6] | outcome [7] | max response [9] 7.59% | activity change % (negative = inhibition) [10] 3.5% | Potency [11] | outcome [12]
4.18%: max response [5]
8.32%: max response [8]

CCCC(C)(COC(N)=O)COC(=O)NC(C)C (stereo unspecified)
inactive: outcome [13] | Potency [14] | outcome [3] | outcome [4] | Potency [6] | outcome [7] | max response [9] 1.9% and -6.86% | activity change % (negative = inhibition) [10] 4.32% and -7.39% | Potency [11] | Potency [15] | Potency [16] | Potency [17] | outcome [12]
-3.14% and 6.33%: max response [5]
3.28% and 3.87%: max response [8]

C[C@]12C/C(=C/O)C(=O)C[C@@H]1CC[C@@H]1[C@@H]2CC[C@@]2(C)[C@H]1CC[C@]2(C)O
inactive: outcome [4] | outcome [7] | Potency [11] | Potency [15] | Potency [16] | Potency [18]

O=C1NC(=O)C(c2ccccc2)(c2ccccc2)N1
inactive: outcome [19]

CCn1cc(C(=O)O)c(=O)c2ccc(C)nc21
24.5%: max response [5]
27.2%: max response [1]
inactive: outcome [2] | Potency [6] | Potency [11]

NC[C@H](O)c1ccc(O)c(O)c1
inactive: outcome [19]

CC(C)(C)CC(C)(C)c1ccc(O)cc1
-53.5%: max response [5]
inactive: outcome [19] | outcome [2] | outcome [3] | outcome [4] | Potency [6] | Potency [11] | Potency [15] | Potency [16] | Potency [17] | Potency [18]
-1.27%: max response [1]

CCOP(=S)(OCC)Oc1cc(C)nc(C(C)C)n1
inactive: outcome [19] | outcome [2] | outcome [13] | Potency [14] | Potency [6] | outcome [7] | max response [9] -2.21% and -10% | activity change % (negative = inhibition) [10] -8.33% and 8.71% | Potency [11] | Potency [15] | Potency [16] | Potency [17] | Potency [18]
-12.3% and -5.87%: max response [8]
-5.09% and -15.6%: max response [5]
-10.2% and 44.9%: max response [1]

NCC(O)c1ccc(O)cc1 (stereo unspecified)
inactive: outcome [13] | outcome [3] | outcome [4] | Potency [6] | max response [9] 1.76% | Potency [11] | Potency [15] | Potency [16] | outcome [12]
active: Potency [17] 16.1 µM
14.7%: max response [5]
5.99%: max response [8]

Cc1ncc([N+](=O)[O-])n1CCO
inactive: outcome [19]
